Laboratory results published in paper PMC10812921, “Transcriptional Coactivator BOB1 (OBF1, OCA-B) Modulates the Specificity of DNA Recognition by the POU-Domain Factors OCT1 and OCT2 in a Monomeric Configuration”.

Experiments:
POU1 (OCT1 POU domain) = POU1 (OCT1 POU domain) (human, UniProt P14859 260-458); test: EMSA-SELEX-seq; no BOB1; 20 mM Tris-HCl pH 7.6, 140 mM NaCl, 10% glycerol, 0.5 mM EDTA, 0.05% Triton X-100, 0.1 mg/mL BSA, 0.1 mg/mL poly(dI-dC), 5 mM DTT, room temperature, 20 min; high values mean tight binding; details: protein: recombinant; dsDNA, one strand shown
How it was run: (§1)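 Tagged POU-domain proteins were produced in E. coli BL21, purified under denaturing conditions and renatured before use. They were mixed at 30 ng with 300 ng of a PCR-amplified double-stranded random 35-nt library, with or without 28 ng coactivator protein, in 20 μL Tris–HCl pH 7.6 binding buffer, incubating 20 min at RT. Complexes cut from native 6% PAGE were eluted and PCR-amplified over four rounds, then sequenced by Illumina, with binding preference taken as the percentage of sequenced 8-mers matching a motif pattern.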

POU2 (OCT2 POU domain) = target: T1, POU2 (OCT2 POU domain) (human, UniProt P09086 175-386); test: as above; details: protein: recombinant; dsDNA, one strand shown
T1 sequence: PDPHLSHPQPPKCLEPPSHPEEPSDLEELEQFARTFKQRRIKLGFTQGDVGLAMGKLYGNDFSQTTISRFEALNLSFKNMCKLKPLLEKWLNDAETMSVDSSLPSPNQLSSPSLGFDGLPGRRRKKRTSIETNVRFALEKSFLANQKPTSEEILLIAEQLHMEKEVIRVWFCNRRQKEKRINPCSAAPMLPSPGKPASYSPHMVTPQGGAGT
How it was run: as §1

[1] = target: POU1 (OCT1 POU domain);BOB1 (OBF1, OCA-B) (human;human, UniProt P14859;Q16633 260-458;1-256, |); test: EMSA-SELEX-seq; with BOB1 (ternary complex band); 20 mM Tris-HCl pH 7.6, 140 mM NaCl, 10% glycerol, 0.5 mM EDTA, 0.05% Triton X-100, 0.1 mg/mL BSA, 0.1 mg/mL poly(dI-dC), 5 mM DTT, room temperature, 20 min; high values mean tight binding; details: protein: recombinant;recombinant; copies: 1;1; dsDNA, one strand shown
How it was run: as §1

[2] = target: T2, POU2 (OCT2 POU domain);BOB1 (OBF1, OCA-B) (human;human, UniProt P09086;Q16633 175-386;1-256, |); test: as above; details: protein: recombinant;recombinant; copies: 1;1; dsDNA, one strand shown
T2 sequence 1: T1 sequence
T2 sequence 2: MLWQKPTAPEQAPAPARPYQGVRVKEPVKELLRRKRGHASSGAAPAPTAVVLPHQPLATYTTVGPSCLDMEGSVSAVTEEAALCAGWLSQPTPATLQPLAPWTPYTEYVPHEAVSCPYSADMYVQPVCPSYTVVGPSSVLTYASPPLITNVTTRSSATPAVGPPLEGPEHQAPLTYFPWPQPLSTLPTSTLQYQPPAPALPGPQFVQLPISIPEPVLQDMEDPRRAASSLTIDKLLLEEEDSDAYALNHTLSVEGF
How it was run: as §1

Sequence of POU1 (OCT1 POU domain) (P14859 260-458): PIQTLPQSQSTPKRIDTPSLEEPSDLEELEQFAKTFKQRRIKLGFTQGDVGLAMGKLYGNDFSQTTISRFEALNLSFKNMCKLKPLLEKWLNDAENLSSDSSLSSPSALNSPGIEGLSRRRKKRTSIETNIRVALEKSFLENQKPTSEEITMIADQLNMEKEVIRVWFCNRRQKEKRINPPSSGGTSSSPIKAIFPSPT

Sequence	binding signal (POU1 (OCT1 POU domain))	binding signal (POU2 (OCT2 POU domain))	binding signal [1]	binding signal [2]
AGCCAAAC	0.0194 % of ANNNNAAN 8-mers	0.0196 % of ANNNNAAN 8-mers	0.0261 % of ANNNNAAN 8-mers	0.0182 % of ANNNNAAN 8-mers
ACGGGAAA	0.0492 % of ANNNNAAN 8-mers	0.0564 % of ANNNNAAN 8-mers	0.0496 % of ANNNNAAN 8-mers	0.0586 % of ANNNNAAN 8-mers
ATACTAAA	0.0648 % of ANNNNAAN 8-mers	0.0886 % of ANNNNAAN 8-mers	0.0499 % of ANNNNAAN 8-mers	0.0594 % of ANNNNAAN 8-mers
ATGCAAAG	1.06 % of ANNNNAAN 8-mers	0.831 % of ANNNNAAN 8-mers	2.22 % of ANNNNAAN 8-mers	2.27 % of ANNNNAAN 8-mers
ATATGAAT	0.243 % of ANNNNAAN 8-mers	0.316 % of ANNNNAAN 8-mers	0.122 % of ANNNNAAN 8-mers	0.141 % of ANNNNAAN 8-mers
AATGGAAA	0.242 % of ANNNNAAN 8-mers	0.155 % of ANNNNAAN 8-mers	0.268 % of ANNNNAAN 8-mers	0.164 % of ANNNNAAN 8-mers
ATTCCAAT	0.0767 % of ANNNNAAN 8-mers	0.11 % of ANNNNAAN 8-mers	0.057 % of ANNNNAAN 8-mers	0.0751 % of ANNNNAAN 8-mers
AGATGAAA	0.0629 % of ANNNNAAN 8-mers	0.0558 % of ANNNNAAN 8-mers	0.0718 % of ANNNNAAN 8-mers	0.0611 % of ANNNNAAN 8-mers
AAGATAAC	0.0248 % of ANNNNAAN 8-mers	0.0334 % of ANNNNAAN 8-mers	0.0285 % of ANNNNAAN 8-mers	0.0388 % of ANNNNAAN 8-mers
ATTGCAAT	0.0561 % of ANNNNAAN 8-mers	0.061 % of ANNNNAAN 8-mers	0.0523 % of ANNNNAAN 8-mers	0.0479 % of ANNNNAAN 8-mers
AACCCAAC	0.0103 % of ANNNNAAN 8-mers	0.0132 % of ANNNNAAN 8-mers	0.0113 % of ANNNNAAN 8-mers	0.0182 % of ANNNNAAN 8-mers
AACTAAAA	0.0431 % of ANNNNAAN 8-mers	0.0478 % of ANNNNAAN 8-mers	0.0386 % of ANNNNAAN 8-mers	0.0305 % of ANNNNAAN 8-mers
ATGTGAAT	0.138 % of ANNNNAAN 8-mers	0.158 % of ANNNNAAN 8-mers	0.0921 % of ANNNNAAN 8-mers	0.134 % of ANNNNAAN 8-mers
AAACTAAA	0.0503 % of ANNNNAAN 8-mers	0.0483 % of ANNNNAAN 8-mers	0.0523 % of ANNNNAAN 8-mers	0.0471 % of ANNNNAAN 8-mers
ACAGTAAG	0.0328 % of ANNNNAAN 8-mers	0.0253 % of ANNNNAAN 8-mers	0.032 % of ANNNNAAN 8-mers	0.0272 % of ANNNNAAN 8-mers
ATCTAAAA	0.0564 % of ANNNNAAN 8-mers	0.0524 % of ANNNNAAN 8-mers	0.0535 % of ANNNNAAN 8-mers	0.0669 % of ANNNNAAN 8-mers
AGAGGAAG	0.0358 % of ANNNNAAN 8-mers	0.0432 % of ANNNNAAN 8-mers	0.0441 % of ANNNNAAN 8-mers	0.0413 % of ANNNNAAN 8-mers
AGACGAAC	0.0202 % of ANNNNAAN 8-mers	0.0236 % of ANNNNAAN 8-mers	0.0137 % of ANNNNAAN 8-mers	0.0182 % of ANNNNAAN 8-mers
ATGCTAAT	1.85 % of ANNNNAAN 8-mers	1.82 % of ANNNNAAN 8-mers	0.249 % of ANNNNAAN 8-mers	0.283 % of ANNNNAAN 8-mers
ATTCCAAA	0.0481 % of ANNNNAAN 8-mers	0.0564 % of ANNNNAAN 8-mers	0.041 % of ANNNNAAN 8-mers	0.0578 % of ANNNNAAN 8-mers
AGGCGAAC	0.0183 % of ANNNNAAN 8-mers	0.0247 % of ANNNNAAN 8-mers	0.0207 % of ANNNNAAN 8-mers	0.0305 % of ANNNNAAN 8-mers
ACGTAAAT	0.217 % of ANNNNAAN 8-mers	0.172 % of ANNNNAAN 8-mers	0.232 % of ANNNNAAN 8-mers	0.147 % of ANNNNAAN 8-mers
AGTTAAAG	0.0545 % of ANNNNAAN 8-mers	0.0564 % of ANNNNAAN 8-mers	0.064 % of ANNNNAAN 8-mers	0.0528 % of ANNNNAAN 8-mers
ATGGAAAA	0.233 % of ANNNNAAN 8-mers	0.162 % of ANNNNAAN 8-mers	0.289 % of ANNNNAAN 8-mers	0.147 % of ANNNNAAN 8-mers
AAAAAAAA	0.11 % of ANNNNAAN 8-mers	0.193 % of ANNNNAAN 8-mers	0.174 % of ANNNNAAN 8-mers	0.13 % of ANNNNAAN 8-mers
ATCAAAAA	0.061 % of ANNNNAAN 8-mers	0.0702 % of ANNNNAAN 8-mers	0.0851 % of ANNNNAAN 8-mers	0.0636 % of ANNNNAAN 8-mers
AACAAAAC	0.0587 % of ANNNNAAN 8-mers	0.0409 % of ANNNNAAN 8-mers	0.0987 % of ANNNNAAN 8-mers	0.0636 % of ANNNNAAN 8-mers
AAGTAAAC	0.0477 % of ANNNNAAN 8-mers	0.0489 % of ANNNNAAN 8-mers	0.0535 % of ANNNNAAN 8-mers	0.0487 % of ANNNNAAN 8-mers
AACGGAAC	0.0187 % of ANNNNAAN 8-mers	0.0201 % of ANNNNAAN 8-mers	0.025 % of ANNNNAAN 8-mers	0.0206 % of ANNNNAAN 8-mers
ATTCTAAG	0.0747 % of ANNNNAAN 8-mers	0.0857 % of ANNNNAAN 8-mers	0.0593 % of ANNNNAAN 8-mers	0.0702 % of ANNNNAAN 8-mers
